TRPML1 ag – human mucolipin-1 channel agonism | TRPML1-expressing cells, Ca2+ dye fluorescence, FDSS | activation, % (concentration not given with the values) | 410,000 compounds, 0.12% hits | AID 624414; in the data active = activation above about 50%; inconclusive = mostly about 30% to 49%; note: 0% is about no effect
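TRPML1-DL cells, Tet-induced overnight (~16 h, 37 degrees C), loaded 45-90 min at room temperature with Ca8 no-wash calcium dye plus quencher. FDSS fluorescence: 10 s baseline, compound pin-transfer, 110 s agonist read, then EC80 54-4 (4uM final) and 110 s antagonist read.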
TRHR agonist-1 – agonists of human TRH receptor; P34981; TRHR cells, calcium flux fluo-8, FDSS agonist mode; activation, % at 2 µM; 360,000 compounds, 0.18% hits; in the data active = activation above about 30%; note: 0% is about no effect
Target sequence (P34981 whole entry, looked up): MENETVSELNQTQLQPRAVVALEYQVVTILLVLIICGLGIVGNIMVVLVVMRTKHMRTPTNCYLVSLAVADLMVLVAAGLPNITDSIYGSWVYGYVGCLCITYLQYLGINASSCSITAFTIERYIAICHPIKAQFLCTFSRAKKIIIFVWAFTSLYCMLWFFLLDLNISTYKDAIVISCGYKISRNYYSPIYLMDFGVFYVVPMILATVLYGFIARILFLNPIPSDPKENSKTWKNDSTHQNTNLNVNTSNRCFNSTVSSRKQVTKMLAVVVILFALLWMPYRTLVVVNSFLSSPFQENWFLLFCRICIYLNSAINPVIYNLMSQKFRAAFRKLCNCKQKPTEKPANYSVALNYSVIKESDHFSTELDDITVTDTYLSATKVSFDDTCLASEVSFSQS
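Read-out: compound-evoked intracellular calcium rise in TRHR cells, fluo-8 dye, kinetic FDSS fluorescence at 1 s/cycle following a 10-cycle baseline. Cells cultured overnight before dye loading (30 min–1.5 h, RT).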
TRPML1 inh – blocks the human TRPML1 channel; 390,000 compounds, 0.02% hits; TRPML1-inducible cells, Ca2+ dye fluorescence, FDSS; stronger effect = lower value; inhibition of EC80 agonist-evoked calcium signal; activity change, negative = inhibition, % (no concentration beside the values); Q9GZU1; in the data active = activity change below about -50%; inconclusive = between about -30% and that limit;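 note: stimulus is agonist 54-4 at its EC80 concentration; % is set by controls: 0 for no effect and ±100 for the full control effect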
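Calcium fluorescence in TRPML1-DL cells induced overnight with Tet: a 110 s read after compound pin addition, then a 110 s antagonist read after challenge with 54-4 at 4 uM final (EC80).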
TRPV1 ag – human TRPV1 agonism. 320,000 compounds, 0.19% hits. Q8NER1. AID 540275. activation, % at 8.33 µM. TRPV1-expressing cells, Fluo-8 calcium influx, agonist mode; in the data active = activation above about 80%; inconclusive = between about 30% and that limit; note: 0% is about no effect
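Fluo-8 calcium influx in TRPV1-expressing cells, kinetic read (ex 480/em 520 nm). Compound added and read 3 min for agonist activity, followed by capsaicin at EC20 final and 2 min further read for enhancement.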
TRPV1 potentiator – potentiators of human vanilloid receptor 1 (TRPV1) | TRPV1-expressing cells, Fluo-8 calcium influx, capsaicin EC20 potentiation | potentiation, % at 8.33 µM | 320,000 compounds, 0.02% hits; in the data active = potentiation above about 80%; inconclusive = between about 30% and that limit; note: 0% is about no effect
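Cells expressing TRPV1 were dye-loaded with Fluo-8 and read kinetically: 10 s baseline, 3 min after compound (agonist portion), then 2 min after EC20 capsaicin (allosteric enhancer portion). Calcium-bound dye fluorescence at 480/520 nm.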
TRHR enhancer-1 – TRH receptor (human) allosteric enhancement | TRHR cells, fluo-8 calcium fluorescence, EC20 TRH enhancement | 360,000 compounds, 0.66% hits | enhancement, % at 2 µM | AID 493056 | P34981; in the data active = enhancement above about 30%; note: 0% is about no effect
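Enhancer read-out: after compound pinning and an initial kinetic agonist-mode read, an EC20 of TRH (10 nM final) was injected and fluo-8 calcium signal (Ex 480/Em 530) followed at 1 s/cycle for 100 cycles in TRHR-expressing cells.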
TRHR enhancer-2 – confirmation of human TRH receptor allosteric enhancers. AID 493076. shares compounds with TRHR enhancer-1. 970 tested, under 10 active. activity change, negative = inhibition, % at 46.1 µM. TRH receptor cell assay, enhancer confirmation qHTS;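 note: compound effect scored on response to added TRH at EC20 of 10 nM; 0% is about no effect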
TRHR agonist-2 – confirmation of human TRH receptor agonists; AID 493078; Potency, µM (series often up to 46.1 µM), for inactives: at the highest dose activation, most hits filed as activators; shares compounds with TRHR enhancer-1; TRHR-expressing cells, agonist activation read-out; 970 compounds, 8% hits; note: potency is the fitted concentration of half-maximal effect; 0% is about no effect; nearly all actives have a fitted effect of over 75% in size
Starred values were filed as active, the others as inactive. Compounds with a hit are over-represented: about 0.99% of the library has one in this group of screens. Unless noted, calls come from the whole dose curve; as a rule, active = well fitted curve in the direction sought with a large enough effect; inconclusive = small, poorly fitted or top-dose-only effect, or another doubt; inactive = no such curve, though single readings can be large; an effect the other way counts as inactive or inconclusive.

Results for O=C(C1CCN(S(=O)(=O)c2ccccc2F)CC1)N1CCc2ccccc21 ?
TRPML1 ag: 1; TRHR agonist-1: -1; TRPML1 inh: 6; TRPV1 ag: 19; TRPV1 potentiator: -6; TRHR enhancer-1: -10

What do the screens show for `CC(C)c1ccc(NC2CCCN(C(=O)c3cccc4nccnc34)C2)cc1` (stereo not given)?
TRPML1 ag: -1; TRHR agonist-1: 0; TRPML1 inh: 6; TRPV1 ag: 85*; TRPV1 potentiator: -11; TRHR enhancer-1: -1

Results for O=[N+]([O-])c1ccc2sc(SCc3nc4ccccn4c3Br)nc2c1 ?
TRHR agonist-1: -1; TRPV1 ag: -9; TRPV1 potentiator: inconclusive; TRHR enhancer-1: 41*; TRHR enhancer-2: -7; TRHR agonist-2: 3%

Results for CCOCCCNC(=O)c1cc(Sc2ccc(F)cc2)nc2ccccc12 ?
TRPML1 ag: 0; TRHR agonist-1: 0; TRPML1 inh: 1; TRPV1 ag: inconclusive; TRPV1 potentiator: -22; TRHR enhancer-1: 49*; TRHR enhancer-2: -7; TRHR agonist-2: 3%

What do the screens show for `O=C(CNC(=O)c1ccccc1)NC1(C(=O)NC2CCCCC2)CCCCC1`?
TRPML1 ag: 0; TRHR agonist-1: 1; TRPML1 inh: 0; TRPV1 ag: 4; TRPV1 potentiator: 1; TRHR enhancer-1: 53*; TRHR enhancer-2: -16; TRHR agonist-2: -1%

Results for Nc1ccc(Cc2ccc(C=O)cc2)cc1 ?
TRPML1 ag: 3

Results for c1ccc(-c2cn3nc(-c4ccccc4)c(-c4ccccc4)nc3n2)cc1 ?
TRPML1 ag: inconclusive; TRHR agonist-1: 50*; TRPML1 inh: -6; TRPV1 ag: inconclusive; TRPV1 potentiator: -7; TRHR enhancer-1: -7; TRHR enhancer-2: 6; TRHR agonist-2: 21µM*

Results for Cc1ccc2c(CC(=O)OCC(=O)N(CC(C)C)c3c(N)n(Cc4ccccc4)c(=O)[nH]c3=O)coc2c1 ?
TRPML1 ag: 1; TRHR agonist-1: 0; TRPML1 inh: -14; TRPV1 ag: 2; TRPV1 potentiator: -8; TRHR enhancer-1: 49*; TRHR enhancer-2: 0; TRHR agonist-2: inconclusive

What do the screens show for `COc1ccc(C2(CNC(=O)C(=O)Nc3ccccc3C)CCCC2)cc1OC`?
TRPML1 ag: 3; TRHR agonist-1: 0; TRPML1 inh: 12; TRHR enhancer-1: 0

What do the screens show for `COc1ccc(S(=O)(=O)N2CCN(c3ccc4nnc(-c5ccccc5)n4n3)CC2)cc1`?
TRPML1 ag: -1; TRHR agonist-1: 0; TRPML1 inh: -9; TRPV1 ag: 1; TRPV1 potentiator: -9; TRHR enhancer-1: 48*; TRHR enhancer-2: 4; TRHR agonist-2: -1%

What do the screens show for `Brc1c(CSc2nc3ccccc3s2)nc2ncccn12`?
TRPML1 ag: 0; TRHR agonist-1: 0; TRPML1 inh: 1; TRPV1 ag: 1; TRPV1 potentiator: 1; TRHR enhancer-1: 6

Results for CS(=O)(=O)/C=C/c1nc(Nc2cc(F)cc(F)c2)c2ncn(CC(F)F)c2n1 ?
TRHR agonist-1: -1; TRHR enhancer-1: 1

How did Cc1cc2c(s1)c1cnn(Cc3cc(C(F)(F)F)ccc3F)c(=O)c1n2C do in these assays?
TRHR agonist-1: 0; TRHR enhancer-1: 0

What do the screens show for `Cc1cc2c(s1)c1cnn(Cc3c(F)cccc3C(F)(F)F)c(=O)c1n2C`?
TRHR agonist-1: -1; TRHR enhancer-1: -1
